The record followed here is PubChem BioAssay (NCI).

Some test systems named below: SK-MEL-2 melanoma; EKVX NSCLC; UO-31 renal; ACHN renal; A498 renal; CCRF-CEM leukemia; MOLT-4 leukemia; SR leukemia; RPMI-8226 leukemia; OVCAR-8 ovarian; OVCAR-5 ovarian; OVCAR-4 ovarian; SK-OV-3 ovarian; IGROV1 ovarian; OVCAR-3 ovarian; HS 578T breast; NCI/ADR-RES ovarian; CAKI-1 renal; SN12C renal; TK-10 renal.
Experiment in all cases: NCI-60 one-dose screen, 48 h (100 = growth as untreated, 0 = no growth, -100 = all killed)
Settings in all cases: 10 µM unless noted

SMILES strings stand for the structures. Compounds without any hit were thinned out: in the full panel of roughly 83,000, 20% have a hit.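 Interpretation: 100, growth as untreated; towards 0, rising growth inhibition; 0, no net growth; 0 to -100, cell death. Compounds scoring below 10 were considered active.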 Values without a mark were called inactive. The source made the active and inactive calls.

With `COc1ccc2cc(-c3nn(-c4ccc(C(=O)O)cc4)cc3CO)ccc2c1`, the growth in the experiment with SK-MEL-2 melanoma was 83.2%; with EKVX NSCLC, 90.7%; in the experiment on UO-31 renal, 86.6%; with ACHN renal, 104%; in the experiment on A498 renal, 94.5%; in the experiment with CCRF-CEM leukemia, 102%. Also, the growth in the experiment with MOLT-4 leukemia is 84.7%; with SR leukemia it was 90.8%; in the experiment on RPMI-8226 leukemia it was 95.1%; in the experiment with OVCAR-8 ovarian it was 101%; in the experiment on OVCAR-5 ovarian, 100%; with OVCAR-4 ovarian, 106%. The growth is 107% with SK-OV-3 ovarian; 99.2% in the experiment with IGROV1 ovarian; 93.5% in the experiment on OVCAR-3 ovarian; 97.3% in the experiment on HS 578T breast; 99.8% with NCI/ADR-RES ovarian.

On to `C=C(C)C1CC(O)C2(C)CCCC3C2C1CC(C)C3(C)CC/C(C)=C/C(O)C1CCC(=O)c2c(OC)cc(OC)cc21` (stereo not drawn), for which the growth in the experiment on SK-MEL-2 melanoma is 65.8%; with UO-31 renal, 47.6%; in the experiment on ACHN renal, 41.1%; in the experiment on CAKI-1 renal, 48.5%; with A498 renal it was 9.01% (active); with CCRF-CEM leukemia, 25.7%. Besides, the growth was 21.7% with MOLT-4 leukemia; 26.6% with SR leukemia; 6.09% (active) with RPMI-8226 leukemia; 41.6% with OVCAR-8 ovarian; 86.9% in the experiment with OVCAR-5 ovarian; 23.3% in the experiment on OVCAR-4 ovarian. For the same compound, the growth is 50.9% in the experiment with IGROV1 ovarian, 32.7% in the experiment on OVCAR-3 ovarian, 61.6% with HS 578T breast and 45.9% with NCI/ADR-RES ovarian.

As for `COc1ccc(Nc2c3c4c(cccc4[nH]c2=O)C(=O)c2ccccc2-3)cc1`, the growth with SK-MEL-2 melanoma was 40.2%; in the experiment on EKVX NSCLC, 42.3%; with UO-31 renal, 30.3%; in the experiment on ACHN renal, 24.2%; in the experiment on CAKI-1 renal, 11.7%; with A498 renal, 23%. The growth is -0.546% (active) in the experiment with CCRF-CEM leukemia; 1.81% (active) in the experiment with MOLT-4 leukemia; 5.52% (active) in the experiment on RPMI-8226 leukemia; 13.1% in the experiment with OVCAR-8 ovarian; 24.1% in the experiment on OVCAR-5 ovarian; 58.4% in the experiment on OVCAR-4 ovarian. Also, the growth is -5.92% (active) in the experiment with SK-OV-3 ovarian, -39% (active) with OVCAR-3 ovarian, -12.4% (active) in the experiment with HS 578T breast and 0.0341% (active) with NCI/ADR-RES ovarian.

As for `OCCNc1nccc(N2CCN(c3ccnc4cc(Cl)ccc34)CC2)n1`, the growth in the experiment on SK-MEL-2 melanoma was 84.1%; in the experiment with SN12C renal, 84.5%; with UO-31 renal it was 47.7%; in the experiment with TK-10 renal, 94.4%; in the experiment with ACHN renal it was 92.5%; in the experiment with CAKI-1 renal, 77%. Also, the growth with A498 renal was 15.5%; with CCRF-CEM leukemia, 66.5%; with MOLT-4 leukemia, 52.4%; in the experiment on SR leukemia, 17.4%; in the experiment with RPMI-8226 leukemia, 89.3%; with OVCAR-8 ovarian, 94.6%. The growth is 102% in the experiment on OVCAR-5 ovarian; 77.5% in the experiment on OVCAR-4 ovarian; 85.2% with SK-OV-3 ovarian; 55.7% in the experiment with IGROV1 ovarian; 81.1% in the experiment on OVCAR-3 ovarian; 92.1% in the experiment with HS 578T breast.

As to `COc1cc(-c2nc3ccccc3[nH]2)ccc1OCc1nnc(-c2ccc(CC(C)C)cc2)o1`, the growth is 101% with SK-MEL-2 melanoma; 89.9% in the experiment with SN12C renal; 64.9% in the experiment with UO-31 renal; 115% in the experiment on TK-10 renal; 101% with ACHN renal; 96.3% in the experiment with CAKI-1 renal. Moreover, the growth was 64% in the experiment with A498 renal; 84.9% in the experiment with CCRF-CEM leukemia; 78.8% with MOLT-4 leukemia; 80.2% with SR leukemia; 83% with RPMI-8226 leukemia; 92.2% in the experiment on OVCAR-8 ovarian. The growth is 114% with OVCAR-5 ovarian; 90.9% in the experiment on OVCAR-4 ovarian; 92.3% in the experiment on IGROV1 ovarian; 95.2% in the experiment on OVCAR-3 ovarian; 89.8% in the experiment on NCI/ADR-RES ovarian.

Turning to `CCOc1cc2c(cc1OCC)C(c1cc(OC)c(O)cc1Cl)NCC2` (stereo not drawn), the growth with SK-MEL-2 melanoma was 113%; in the experiment on SN12C renal, 96.7%; with UO-31 renal it was 70.1%; in the experiment with TK-10 renal it was 88.2%; with ACHN renal, 94.6%; in the experiment with CAKI-1 renal, 115%. Also, the growth is 93.7% with A498 renal; 108% with CCRF-CEM leukemia; 112% in the experiment on MOLT-4 leukemia; 98.7% in the experiment on SR leukemia; 94% in the experiment with RPMI-8226 leukemia; 90.8% in the experiment with OVCAR-8 ovarian. Besides, the growth with OVCAR-5 ovarian is 85.9%; with OVCAR-4 ovarian, 89.2%; with SK-OV-3 ovarian, 103%; in the experiment on IGROV1 ovarian, 90.5%; in the experiment on OVCAR-3 ovarian, 98.6%; in the experiment on HS 578T breast, 106%.

As to `CS(=O)(=O)c1ccc(-n2nc(-c3ccc(Br)cc3)c3ccccc3c2=O)cc1`, the growth is 107% in the experiment with SK-MEL-2 melanoma; 102% in the experiment on SN12C renal; 67.9% with UO-31 renal; 105% in the experiment on TK-10 renal; 95.9% with ACHN renal; 98.7% with CAKI-1 renal. Also, the growth was 81.3% with A498 renal; 97.1% with CCRF-CEM leukemia; 94% in the experiment on MOLT-4 leukemia; 110% in the experiment with SR leukemia; 99.8% in the experiment with RPMI-8226 leukemia; 100% in the experiment with OVCAR-8 ovarian. The growth was 108% in the experiment on OVCAR-5 ovarian; 97.8% with OVCAR-4 ovarian; 109% in the experiment with IGROV1 ovarian; 102% in the experiment on OVCAR-3 ovarian; 100% in the experiment on HS 578T breast.

As to `Cc1cc(Nc2ccc(C)c(Cl)c2)n2nc(C(F)(F)F)nc2n1`, the growth was 60.8% in the experiment on SK-MEL-2 melanoma; 22.1% in the experiment with SN12C renal; -43.2% (active) in the experiment on UO-31 renal; -32.3% (active) with TK-10 renal; -2.48% (active) in the experiment with ACHN renal; -35.5% (active) in the experiment with CAKI-1 renal. Further, the growth in the experiment on A498 renal is 91.9%; in the experiment on CCRF-CEM leukemia, 62%; in the experiment on MOLT-4 leukemia, 74.1%; in the experiment on SR leukemia, 60.6%; with RPMI-8226 leukemia, 51.6%; in the experiment with OVCAR-8 ovarian, 30.8%. Also, the growth is 55.4% in the experiment with OVCAR-5 ovarian; -62.7% (active) in the experiment on OVCAR-4 ovarian; -50.5% (active) in the experiment with SK-OV-3 ovarian; 15.1% in the experiment on IGROV1 ovarian; 15.2% in the experiment on OVCAR-3 ovarian; 28.7% in the experiment with HS 578T breast.

For the compound `Fc1ccc(CNc2cccc3[nH]c(C(F)(F)F)nc23)cc1`, the growth in the experiment on SN12C renal was 72.4%; with UO-31 renal, 84.8%; in the experiment on TK-10 renal, 102%; in the experiment with ACHN renal, 96.2%; in the experiment with CAKI-1 renal, 81.2%; in the experiment with A498 renal, 39.7%. The growth with CCRF-CEM leukemia is 52.4%; with MOLT-4 leukemia it was 41.7%; in the experiment on SR leukemia it was 66%; in the experiment on RPMI-8226 leukemia it was 36.5%; in the experiment with OVCAR-8 ovarian it was 90.1%; in the experiment with OVCAR-4 ovarian, 89.3%. In addition, the growth with SK-OV-3 ovarian was 97.9%; with OVCAR-3 ovarian it was 76.6%; in the experiment on HS 578T breast, 82.3%; with NCI/ADR-RES ovarian, 100%.
